From PubChem BioAssay
An excerpt weighted towards active compounds, which were near 21% of everything screened.
NS1 function inh: qHTS Assay for Inhibitors of Influenza NS1 Protein Function | Potency, µM (doses to about 46.1 µM), without a hit: top-dose activity, positive = more growth | actives 0.4% (n = 270,000); note: potency is the fitted concentration of half-maximal effect; actives are rising curves; nearly all actives have a fitted effect of over 50% in size
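Growth recovery, yeast-based: influenza A NS1 expressed in S. cerevisiae causes slow growth, and suppressors are detected by OD600. The parent strain without NS1 is used as positive control.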
SARS PLP yeast: qHTS of Yeast-based Assay for SARS-CoV PLP | S. cerevisiae expressing SARS-CoV PLpro, growth rescue | actives 0.19% (n = 330,000) | Potency, µM (top dose mostly 32.9 µM), for the others: at the highest dose activity, positive = growth rescue, actives largely listed as activators | AID 485353, 2010; note: potency is the fitted concentration of half-maximal effect; 0% is about no effect; nearly all actives have a fitted effect of over 55% in size
Shiga toxin inh: A qHTS for Small Molecule Inhibitors of Shiga Toxin; Vero cells, Shiga toxin protein synthesis inhibition reporter; actives 9.2% (n = 290,000); AID 2315, 2010; inhibition, % at 38.7 µM; in the data active = inhibition mostly above about 28%, no sharp cut-off; inactive = mostly below about 43%; note: 0% is about no effect
CHX counter: Cycloheximide Counterscreen for Small Molecule Inhibitors of Shiga Toxin | cell reporter, cycloheximide protein synthesis inhibition counterscreen | max response, % | actives 12% (n = 300,000) | AID 2314, 2010; in the data active = max response mostly above about 13%, no sharp cut-off; inactive = mostly below about 14%; note: read at 38.3 µM for the half of the compounds with a filed dose; 0% is about no effect
Pf growth 48h: Primary qHTS for delayed death inhibitors of the malarial parasite plastid, 48 hour incubation. P. falciparum luciferase growth in erythrocytes, 48 h. Potency, µM (highest dose often 28.7 µM), without a hit: at the top dose activity change, negative = inhibition, usual class: inhibitors. actives 5.9% (n = 310,000); active = well fitted inhibition curve with a large enough effect; inconclusive = small, poorly fitted or top-dose-only effect, or another doubt; inactive = no such curve, though single readings can be large or run the other way; note: potency is the fitted concentration of half-maximal effect; % is set by controls: 0 for no effect and ±100 for the full control effect
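Cell-based growth assay: transgenic P. falciparum expressing firefly luciferase, cultured in red cells within RPMI 1640 containing 0.5% w/v Albumax, 24 mM bicarbonate and gentamycin. A drop in luciferase activity indicates inhibition.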
Pf growth 96h: Primary qHTS for delayed death inhibitors of the malarial parasite plastid, 96 hour incubation | P. falciparum luciferase reporter growth, 96 h | Potency, µM (series often up to 28.7 µM), without a hit: at the top dose activity change, negative = inhibition, actives largely listed as inhibitors | actives 6.9% (n = 320,000); active = well fitted inhibition curve with a large enough effect; inconclusive = small, poorly fitted or top-dose-only effect, or another doubt; inactive = no such curve, though single readings can be large or run the other way; note: potency is the fitted concentration of half-maximal effect; % is set by controls: 0 for no effect and ±100 for the full control effect
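Erythrocytes infected with luciferase-expressing P. falciparum were dispensed at 2% hematocrit and 0.05% parasitemia (final), then incubated with compounds 96 hours at 37 C in 5% CO2. Luminescence after detection reagent addition reported growth.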
* = called active by the depositor; ? = inconclusive; . = no result shown; + = active, no number; [ ] = another dose, or the depositor's remark. Unless noted, calls come from the whole dose curve.

SMILES	NS1 function inh	SARS PLP yeast	Shiga toxin inh	CHX counter	Pf growth 48h	Pf growth 96h
CCCCNC(=O)c1cn(C)c2ccc(S(=O)(=O)N3CCOCC3)cc2c1=O	0%	.	.	.	.	.
Cc1ccc(-c2ccc(=O)n(Cc3ccc(F)cc3)n2)cc1	-1%	-2%	14	1	-8%	-4%
CCC1(C)Cc2c(sc3nc(NC)n(C)c(=O)c23)CO1 (centres undefined)	-12%	-7%	27	67*	?	?
COc1ccccc1CNc1ccc([N+](=O)[O-])cc1C	1%	-4%	-16	0	-22%	-22%
CC(C)(C)C(=O)Nc1cc(C(F)(F)F)ccc1N1CCOCC1	0%[9.22 µM]	1%	17	-1	?	-6%
O=[N+]([O-])c1cccc(-c2nnc3ccccn23)c1	-32%	-1%	9	-2	46%	?
COC(=O)c1ccc(NC(=O)C2CCCCC2C(=O)O)cc1 (centres undefined)	2%	2%	-4	1	0%	35%
O=C1CCCc2c1cc(C(=O)O)c(=O)n2-c1ccccc1	2%	1%	-11	0	15%	?
Cc1ccc(C(C)C)c(OCC(=O)NNC(=O)C2CSC3(C)CCC(=O)N23)c1 (centres undefined)	.	-1%	.	.	?	-9%
CC(C)CNS(=O)(=O)c1ccc(C(=O)Nc2ccc3c(c2)OCCO3)cc1	3%	1%	97*	54*	?	?
CC(=O)c1ccc2c(c1)N(CCCN1CCN(CCO)CC1)c1ccccc1S2	.	.	.	.	13µM*	13µM*
O=C(Nc1nc2ccc(F)cc2s1)C1CC(=O)N(c2ccc3c(c2)OCCO3)C1 (centres undefined)	.	10%	.	.	-9%	-5%
COc1ccc2nc(NC(=O)CSc3cn[nH]n3)sc2c1	5%	12%	66*	43*	99%	43%
CC1(C)Cc2c(C#N)c(OCC(=O)c3ccc(Cl)cc3)nc(-c3ccco3)c2CO1	-16%	-4%	-2	-3	?	?
C/C=C/C(=O)OCC(=O)Nc1nc2ccc(C)cc2s1	14%	12%	-3	7	.	10µM*
COCCOC(=O)c1c(NC(=O)CN2c3ccccc3CC2C)sc(C(N)=O)c1C (centres undefined)	6%	-4%	-9	6	12µM*	?
COc1ccc(C2C(C(=O)OCC3CCCO3)=C(C)NC3=C2C(=O)CC(c2ccco2)C3)cc1O (centres undefined)	18%	-1%	-17	-2	?	10µM*
C=CCc1c(C)nc(SCc2ccccc2)[nH]c1=O	-13%	-2%	18	16*	10%	-4%
COc1ccc(CN(C)c2ccc(S(=O)(=O)N3CCN(C)CC3)cc2[N+](=O)[O-])cc1OC	.	-7%	.	.	12µM*	15µM*
CCOC(=O)Cn1c(=NC(=O)C2COc3ccccc3O2)sc2cc(S(N)(=O)=O)ccc21 (centres undefined)	12%	6%	-10	8	4%	?
O=C(C1=C[C@H](c2ccccc2)C[C@H](OCCCCO)O1)N1CCN(Cc2ccc3c(c2)OCO3)CC1	-9%	1%	-5	1	?	?
COc1ccc(Nc2nc(-c3ccc(OC)cc3)cs2)cc1	.	-1%	70*	63*	368%	67%
O=C(CSc1nc(=O)n(CCCN2CCOCC2)c2c1CCCC2)Nc1ccc(Cl)cc1	.	-6%	.	.	13µM*	?
COc1ccc(Nc2nc(N3CCOCC3)nc(N3CCOCC3)n2)c(OC)c1	14%	5%	.	1	?	-17%
O=C(O)c1cccc(S(=O)(=O)N2CCCC(c3nc4c(nnn4Cc4ccc(F)cc4)c(=O)[nH]3)C2)c1 (centres undefined)	6%	0%	-3	-1	-17%	7%
SMILES	NS1 function inh	SARS PLP yeast	Shiga toxin inh	CHX counter	Pf growth 48h	Pf growth 96h
COc1ccc(C2CCCN2C(=O)Nc2ccccc2)cc1OC (centres undefined)	-13%	6%	-15	-3	.	?
COc1ccc(-c2cc(-c3ccccc3)c(C#N)c(S(C)=O)n2)cc1 (centres undefined)	-6%	0%	-15	-2	.	9%
COC(=O)c1ccc(C(=O)Nc2ccc(F)cc2)cc1	.	4%	.	.	67%	146%
CC1CCN(CCOCCSc2ccc(Cl)cc2)CC1	-6%	1%	-8	-1	?	36%[5.75 µM]
CC(=O)Nc1ccc2ccccc2c1	-11%	6%	43	29*	.	75%
O=C(COc1ccc([N+](=O)[O-])cc1)Nc1ccc(N2CCN(C(=O)c3ccco3)CC2)cc1	14%	3%	-16	0	14%	5.2µM*
COc1ccc(/C=N/NS(=O)(=O)c2ccc(C)cc2)cc1OC(=O)c1ccccc1	7%	.	-2	-1	18%	17%
Cc1c(O)ccc(/C(Cc2ccc3ccccc3n2)=N\N)c1O	1%	1%	68*	29*	?	?
O=C(c1ccc(S(=O)(=O)c2ccccc2Cl)c([N+](=O)[O-])c1)N1CCN(Cc2ccccc2)CC1	-16%	7%	-1	-1	?	?
COc1ccc2c(c1)CCc1sc(NC(=O)c3ccco3)nc1-2	-3%	-28%	129*	50*	.	?
CC(C)N1CC(O)=C(c2ccccc2)C1=N	2%	2%	30	1	13%	27%
O=C(O)c1ccncc1.O=C(O)c1ccncc1.[Cl][Pt]([Cl])([Cl])[Cl]	-13%	.	.	.	.	.
COc1ccc(C=O)cc1CSc1ccccn1	0%	0%	14	11*	7%	54%
C=C[C@H]1CN2CC[C@H]1C[C@H]2[C@H](O)c1ccnc2ccccc12	.	.	.	.	0.15µM*	?
O=C(c1cccnc1)C1CCCN(Cc2nc(Cc3ccccc3)no2)C1 (centres undefined)	0%	-2%	22	-1	?	0%
CN1CCN(c2ncnc3c2[nH]c2ccc(F)cc23)CC1	1%	3%	-12	1	2.9µM*	?
COCCCN=Cc1c(-c2ccccc2)[nH]n(-c2nc3ccccc3s2)c1=O	-42%	-1%	42	16*	?	5%
COC(=O)CSc1nnc(Cc2ccccc2)n1-c1ccc(C)cc1	-1%	9%	0	14*	36%	8%
Cc1cccc(OCCn2nnc3ccccc32)c1C	-69%	8%	.	42*	55%	?
NC(=O)c1ccc(NC(=O)CN2CCN(c3ccccc3)CC2)cc1	15%	1%	.	-3	3%	?
O=C(CSc1nnc2ccccn12)N1CCc2ccccc2C1	-12%	5%	136*	29*	88%	56%
Nc1cccc(CCc2nc3cc4ccccc4cc3[nH]2)c1	10%	3%	36*	22*	203%	?
S=C(NCc1ccc(Cl)cc1)Nc1ccccc1Cl	7%	19%	-8	1	5%	16%
Cc1c(Cl)sn(-c2ccc(Cl)cc2)c1=O	-57%	-6%	92*	35*	?	?
O=C(COC(=O)c1ccccc1-c1nc2ccccc2s1)Nc1ccccc1C(F)(F)F	0%	-10%	-10	1	5%	?
O=c1[nH]c(=O)n(Cc2ccco2)c(O)c1C=NCc1ccco1	15%	0%	-3	-2	?	26%
